Results on nine compounds are retold here after PubChem BioAssay (NCATS).

Inconclusive results are not listed. Active and inactive are the calls of the source. Unless noted, calls come from the whole dose curve; as a rule, active = well fitted curve in the direction sought with a large enough effect; inconclusive = small, poorly fitted or top-dose-only effect, or another doubt; inactive = no such curve, though single readings can be large; an effect the other way counts as inactive or inconclusive.

Assay [1] can be described thus: Cell Viability - Jurkat (AID 426;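 active = dose-dependent loss of cell ATP signal giving a full or clear fitted curve, ranked by lower potency value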;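 note: potency is the fitted concentration of half-maximal effect; cells exposed to compound for 40 hours at 37 °C before ATP read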). Particulars: qHTS. The method, boiled down:
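Cytotoxicity was scored as loss of cellular ATP, measured by luciferase-based luminescence, in Jurkat clone E6-1 cells after 40 h compound treatment; tamoxifen and doxorubicin served as positive controls.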

The nature of assay [2]: Cell Viability - N2a (AID 540).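 Note: cells exposed to compound for 40 h at 37 °C; plate controls were DMSO alone for no effect and tamoxifen control for full effect; nearly all actives have a fitted effect of over 45% in size.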 Particulars: N2a mouse neuroblastoma cell viability; activity change, negative = cytotoxicity: at 92.2 µM (top of the series). The method, boiled down: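 In this qHTS cytotoxicity screen, ATP-dependent luciferase luminescence reports viable N2a cells after a 40 hr compound exposure in complete culture medium. Potencies are AC50 values from standard Hill equation fits.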

Assay [3] addresses Glucocorticoid receptor (Homo sapiens) (UniProt P04150). In words: qHTS assay for small molecule agonists of glucocorticoid receptor signaling (AID 588532; active = well fitted curve in the direction sought with a large enough effect in the signal ratio, with a control signal flat; the % refers to the signal ratio;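 note: 100% = dexamethasone at 0.1 µM and 0% = DMSO only wells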). The following applies: HeLa MMTV-bla, beta-lactamase ratio, agonist, 18 h; stronger effect = higher value; percent of dexamethasone control, DMSO zero. In short, it runs like this: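 Using MMTV-bla HeLa cells in medium with 1% stripped FBS and 25 mM HEPES, compounds were titrated and incubated overnight-length (18 h). Beta-lactamase cleavage of CCF4 was quantified by dual-emission fluorescence.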

For assay [4], the target named is Peroxisome proliferator-activated receptor delta (Homo sapiens) (UniProt Q03181). The assay can be described thus: qHTS assay for small molecule agonists of peroxisome proliferator-activated receptor delta signaling (AID 588534; calls by dose curve;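 note: 0% = DMSO basal wells and 100% = positive control agonist at 10 µM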). The method, boiled down:
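EC50 and efficacy values derive from Hill fits of a concentration series in a beta-lactamase reporter cell assay. Exposure is 18 hrs at 37 C, with CCF4 fluorescence as the readout.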

Assay [5] in a line: qHTS assay for small molecule antagonists of peroxisome proliferator-activated receptor delta signaling (AID 588535; active = well fitted inhibition curve with a large enough effect in the signal ratio, with a control signal flat, not every such curve was filed as active; the % refers to the signal ratio;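 for max response: cells co-treated with a PPAR-delta agonist as stimulator during compound exposure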). The following applies: HEK293T PPARd-UAS-bla, beta-lactamase FRET ratio, 18 h; 460 nm channel. The method, boiled down:
(§1)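 Antagonist-mode qHTS using GeneBLAzer PPAR-delta-UAS-bla HEK293T cells; compound exposure 18 hrs at 37 C over a titration. Ratiometric CCF4 fluorescence at 460/530 nm; concentration-response points fitted to the Hill equation.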

The target in assay [6] is Peroxisome proliferator-activated receptor delta (Homo sapiens) (UniProt Q03181). The assay is described as above. In short, it runs like this:
as §1

The target of assay [7] is Vitamin D3 receptor (Homo sapiens) (UniProt P11473). The assay can be described thus: qHTS assay for small molecule antagonists of vitamin D receptor signaling (AID 588541; calls by dose curve;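 note: receptor activated by calcitriol during compound treatment; % is set by controls: 0 for no effect and ±100 for the full control effect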). In short, it runs like this:
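Antagonist-mode beta-lactamase reporter assay: HEK293T VDR-UAS-bla cells were exposed to titrated compound alongside 1-alpha,25-dihydroxyvitamin D3 at 3 nM final for 16 h. Values were normalized to the 50 nM agonist control and DMSO basal, with IC50 and efficacy from Hill equation fits.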

The nature of assay [8]: qHTS assay for small molecule agonists of the antioxidant response element (ARE) signaling pathway (AID 651741; active = well fitted activation curve with a large enough effect in the signal ratio; the % refers to the signal ratio; note: potency is the fitted concentration of half-maximal effect; for activation: % of control where 0% means no effect). The method, boiled down: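 Agonist activity is measured as ARE-driven beta-lactamase expression in a stable HepG2 reporter line, using 16 h compound treatment at 37 C and a FRET substrate fluorescence readout after 2 h.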
Assay [9] is described as follows: qHTS assay for small molecule disruptors of the mitochondrial membrane potential - 1 hr assay (AID 651754; calls by dose curve; note: nearly all actives have a fitted effect of over 35% in size; note: potency is the fitted concentration of half-maximal effect). The method, boiled down: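 In this qHTS format, a 1 hr compound treatment of HepG2 cells precedes Mito-MPS staining, and membrane potential is judged from aggregate (red) against monomer (green) fluorescence intensity.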
Assay [10] is described as follows: qHTS assay for small molecule disruptors of the mitochondrial membrane potential - 5 hr assay (AID 651755; calls by dose curve; note: % is set by controls: 0 for no effect and ±100 for the full control effect; nearly all actives have a fitted effect of over 40% in size). The method, boiled down: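 Membrane-potential dye readout: red aggregate (540 ex/590 em) versus green monomer (490 ex/535 em) fluorescence after 30 min dye loading, following 5 hr compound exposure at 37C of overnight-plated HepG2 cells.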
Assay [11] can be described thus: MultiTox-Fluor Cytotoxicity Assay - LYMP1-001 - Live Cells (AID 947).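 Note: 0% = DMSO only and full inhibition = tetraoctylammonium bromide control.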
The nature of assay [12]: Cell Viability - LYMP1-003 - Assay at 24 hr (AID 963).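 Note: plate controls were DMSO only for no effect and tetraoctylammonium bromide positive control for full effect.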 The method, boiled down: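 The lymphoblastoid line was treated with titrated compounds for 24 hours, and viable cell number estimated from luciferase-based ATP luminescence.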
Assay [13] is described as follows: Cell Viability - LYMP2-004 (AID 966).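 Note: plate controls were DMSO only for no effect and tetraoctylammonium bromide control for full effect; nearly all actives have a fitted effect of over 65% in size.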 In short, it runs like this:
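Viable-cell number estimated from ATP luminescence (CellTiter-Glo) in 2500 human lymphoblastoid cells/well after 24 hr at 37 C with compound. AC50 fitted to the standard Hill equation.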

The nature of assay [14]: Cell Viability - LYMP2-002 (AID 977).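 Note: compound exposure lasted 24 h at 37 °C; plate controls were DMSO only for no effect and 92 µM tetraoctylammonium bromide for full effect.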 The method, boiled down:
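Human lymphoblastoid cells (2500/well) in complete medium were preincubated 5 hr at 37 C, then exposed to compounds for 24 hr at 37 C. Intracellular ATP was read by CellTiter-Glo luminescence; AC50 came from Hill-equation concentration-response fits.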

Assay [15] deals with Bile acid receptor (Homo sapiens) (UniProt Q96RI1). In words: qHTS assay for small molecule agonists of farnesoid X receptor signaling (AID 588527; calls by dose curve;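 note: 0% = vehicle basal and 100% = reference agonist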). The following applies: HEK293T FXR-UAS-bla, beta-lactamase ratio, 16 h; stronger effect = higher value. The method, boiled down: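 Agonist-mode beta-lactamase reporter in GeneBLAzer FXR-UAS-bla HEK293T cells, titration up to 92 uM, 16 h exposure at 37 C, CCF4 fluorescence. Response scaled to DMSO (0%) and 100 uM chenodeoxycholic acid (100%), then Hill-fitted for EC50 and efficacy.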
Bile acid receptor (Homo sapiens), sequence (Q96RI1 whole entry, looked up): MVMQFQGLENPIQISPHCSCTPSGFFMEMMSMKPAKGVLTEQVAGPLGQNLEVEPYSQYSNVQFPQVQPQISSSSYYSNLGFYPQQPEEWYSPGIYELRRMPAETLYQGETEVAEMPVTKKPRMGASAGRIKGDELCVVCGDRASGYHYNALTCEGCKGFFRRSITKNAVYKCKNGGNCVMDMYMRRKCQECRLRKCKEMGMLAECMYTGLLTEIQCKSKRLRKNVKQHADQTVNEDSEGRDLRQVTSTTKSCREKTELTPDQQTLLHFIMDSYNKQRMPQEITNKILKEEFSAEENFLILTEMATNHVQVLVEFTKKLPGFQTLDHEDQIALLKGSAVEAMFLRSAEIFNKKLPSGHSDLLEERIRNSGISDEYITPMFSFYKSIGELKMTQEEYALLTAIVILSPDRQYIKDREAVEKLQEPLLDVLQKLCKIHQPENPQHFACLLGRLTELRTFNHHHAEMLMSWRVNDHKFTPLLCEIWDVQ

The target of assay [16] is Peroxisome proliferator-activated receptor gamma (Homo sapiens) (UniProt P37231). In words: qHTS assay for small molecule antagonists of peroxisome proliferator-activated receptor gamma signaling (AID 588537; active = well fitted inhibition curve with a large enough effect in the signal ratio, with a control signal flat, not every such curve was filed as active; the % refers to the signal ratio;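 note: reporter cells co-stimulated with 50 nM rosiglitazone agonist during compound treatment; % of control where 0% means no effect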). The method, boiled down: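 Cell-based beta-lactamase assay; GW9662 served as the antagonist control. Stimulation used rosiglitazone, final 50 nM, 16 h, 37 C.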
Peroxisome proliferator-activated receptor gamma (Homo sapiens), sequence (P37231 whole entry, looked up): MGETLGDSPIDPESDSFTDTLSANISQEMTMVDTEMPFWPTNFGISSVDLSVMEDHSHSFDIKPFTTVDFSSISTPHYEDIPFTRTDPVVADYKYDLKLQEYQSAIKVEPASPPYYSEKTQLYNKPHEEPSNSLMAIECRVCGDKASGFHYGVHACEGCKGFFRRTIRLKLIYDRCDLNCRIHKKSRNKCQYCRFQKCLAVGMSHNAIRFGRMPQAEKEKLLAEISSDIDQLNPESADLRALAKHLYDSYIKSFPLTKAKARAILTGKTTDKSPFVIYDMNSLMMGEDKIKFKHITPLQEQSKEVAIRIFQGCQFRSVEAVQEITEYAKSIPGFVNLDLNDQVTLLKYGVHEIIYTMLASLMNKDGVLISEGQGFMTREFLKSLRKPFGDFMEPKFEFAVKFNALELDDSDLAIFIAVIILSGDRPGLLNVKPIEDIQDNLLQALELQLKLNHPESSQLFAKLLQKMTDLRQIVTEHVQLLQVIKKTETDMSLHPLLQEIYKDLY

Assay [17] in a line: Cell Viability - LYMP2-001 (AID 921).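 Note: 0% = DMSO only and full inhibition = tetraoctylammonium bromide control wells; nearly all actives have a fitted effect of over 70% in size.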 The method, boiled down:
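Human lymphoblastoid LYMP2-001 cells, 2500 per well, in complete medium, treated 24 h at 37 C. Viability from cellular ATP by CellTiter-Glo luminescence; AC50 from Hill-equation fits of qHTS concentration-response.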

Assay [18] deals with Bile acid receptor (Homo sapiens) (UniProt Q96RI1). In words: qHTS assay for small molecule antagonists of farnesoid X receptor signaling (AID 588526; calls by dose curve; note: % is set by controls: 0 for no effect and ±100 for the full control effect). The method, boiled down:
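Beta-lactamase reporter antagonist mode: HEK293T FXR-UAS-bla cells, titrated compound, CDCA stimulation, 16 h 37 C, CCF4 dye 2 h RT. Data normalized to CDCA 50 uM and DMSO; Hill-fit IC50.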

The target of assay [19] is Estrogen receptor (Homo sapiens) (UniProt P03372). In words: qHTS assay for small molecule antagonists of estrogen receptor alpha signaling (AID 588513; active = well fitted curve in the direction sought with a large enough effect in the signal ratio, with a control signal flat, not every such curve was filed as active; the % refers to the signal ratio; note: % is set by controls: 0 for no effect and ±100 for the full control effect). In short, it runs like this:
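ER-alpha-UAS-bla GripTite HEK 293 cells in 2% charcoal/dextran-treated FBS medium; compounds titrated (1:2, duplicate), then stimulated with 0.5 nM 17-beta-estradiol for 18 h at 37C. CCF4 beta-lactamase fluorescence; Hill-fit IC50 and efficacy.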

Assay [20] shares this target. The assay can be described thus: qHTS assay for small molecule agonists of estrogen receptor alpha signaling (AID 588514; calls by dose curve;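 note: 0% = vehicle only and 100% = reference agonist; nearly all actives have a fitted effect of over 70% in size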). In short, it runs like this: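 Fluorescence from CCF4 cleavage reports ER-alpha-driven beta-lactamase expression in HEK 293 cells treated 18 hrs at 37 C. Data normalized to 17-beta-estradiol (20 nM) and DMSO, fitted to Hill equation.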

Estrogen receptor (Homo sapiens), sequence (P03372 whole entry, looked up): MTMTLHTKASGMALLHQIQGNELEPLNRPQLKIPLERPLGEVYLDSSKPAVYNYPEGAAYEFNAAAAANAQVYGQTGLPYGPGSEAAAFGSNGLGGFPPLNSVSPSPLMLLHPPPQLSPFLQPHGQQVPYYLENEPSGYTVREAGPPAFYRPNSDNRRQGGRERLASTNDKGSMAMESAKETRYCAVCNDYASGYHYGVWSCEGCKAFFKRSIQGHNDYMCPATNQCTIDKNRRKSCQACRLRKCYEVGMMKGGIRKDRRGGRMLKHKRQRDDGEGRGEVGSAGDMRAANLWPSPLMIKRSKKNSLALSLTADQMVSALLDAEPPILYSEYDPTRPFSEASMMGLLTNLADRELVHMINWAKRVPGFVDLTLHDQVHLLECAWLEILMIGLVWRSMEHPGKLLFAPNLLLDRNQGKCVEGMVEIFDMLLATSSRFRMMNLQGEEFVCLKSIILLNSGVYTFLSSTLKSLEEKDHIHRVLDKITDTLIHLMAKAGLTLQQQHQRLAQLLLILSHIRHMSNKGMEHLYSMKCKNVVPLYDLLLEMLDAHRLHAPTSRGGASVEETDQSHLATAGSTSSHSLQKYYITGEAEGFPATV
Glucocorticoid receptor (Homo sapiens), sequence (P04150 whole entry, looked up): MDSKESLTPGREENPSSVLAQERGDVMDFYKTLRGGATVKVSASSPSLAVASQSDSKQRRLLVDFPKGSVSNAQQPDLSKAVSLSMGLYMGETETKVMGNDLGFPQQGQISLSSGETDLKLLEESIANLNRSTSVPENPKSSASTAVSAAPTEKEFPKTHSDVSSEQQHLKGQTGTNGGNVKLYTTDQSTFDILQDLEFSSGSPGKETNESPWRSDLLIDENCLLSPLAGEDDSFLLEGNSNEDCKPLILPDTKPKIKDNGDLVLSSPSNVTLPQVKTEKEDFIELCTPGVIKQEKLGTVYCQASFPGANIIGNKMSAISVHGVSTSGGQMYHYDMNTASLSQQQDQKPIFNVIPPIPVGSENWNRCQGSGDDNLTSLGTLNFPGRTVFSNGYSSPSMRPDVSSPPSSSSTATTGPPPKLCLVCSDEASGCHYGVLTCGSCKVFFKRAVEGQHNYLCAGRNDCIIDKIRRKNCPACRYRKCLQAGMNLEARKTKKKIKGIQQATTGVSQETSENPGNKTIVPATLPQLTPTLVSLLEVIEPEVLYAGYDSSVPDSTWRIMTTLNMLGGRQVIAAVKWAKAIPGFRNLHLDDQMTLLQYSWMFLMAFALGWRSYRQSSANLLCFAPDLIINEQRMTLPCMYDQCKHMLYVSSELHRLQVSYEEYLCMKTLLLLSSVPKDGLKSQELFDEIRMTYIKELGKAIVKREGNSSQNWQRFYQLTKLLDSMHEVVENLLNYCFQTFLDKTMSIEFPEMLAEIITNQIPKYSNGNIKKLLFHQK
Vitamin D3 receptor (Homo sapiens), sequence (P11473 whole entry, looked up): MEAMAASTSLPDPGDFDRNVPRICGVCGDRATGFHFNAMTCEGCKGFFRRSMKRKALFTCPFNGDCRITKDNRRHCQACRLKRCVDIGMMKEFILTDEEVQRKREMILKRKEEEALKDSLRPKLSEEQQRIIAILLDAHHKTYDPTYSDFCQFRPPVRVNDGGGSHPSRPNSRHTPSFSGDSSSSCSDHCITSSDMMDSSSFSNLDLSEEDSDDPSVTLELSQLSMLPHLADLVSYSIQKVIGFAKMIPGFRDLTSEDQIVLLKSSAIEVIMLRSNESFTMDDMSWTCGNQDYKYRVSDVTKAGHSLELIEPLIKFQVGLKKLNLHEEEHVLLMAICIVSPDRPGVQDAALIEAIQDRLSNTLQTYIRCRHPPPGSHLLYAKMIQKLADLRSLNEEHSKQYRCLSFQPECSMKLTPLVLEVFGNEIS
Peroxisome proliferator-activated receptor delta (Homo sapiens), sequence (Q03181 whole entry, looked up): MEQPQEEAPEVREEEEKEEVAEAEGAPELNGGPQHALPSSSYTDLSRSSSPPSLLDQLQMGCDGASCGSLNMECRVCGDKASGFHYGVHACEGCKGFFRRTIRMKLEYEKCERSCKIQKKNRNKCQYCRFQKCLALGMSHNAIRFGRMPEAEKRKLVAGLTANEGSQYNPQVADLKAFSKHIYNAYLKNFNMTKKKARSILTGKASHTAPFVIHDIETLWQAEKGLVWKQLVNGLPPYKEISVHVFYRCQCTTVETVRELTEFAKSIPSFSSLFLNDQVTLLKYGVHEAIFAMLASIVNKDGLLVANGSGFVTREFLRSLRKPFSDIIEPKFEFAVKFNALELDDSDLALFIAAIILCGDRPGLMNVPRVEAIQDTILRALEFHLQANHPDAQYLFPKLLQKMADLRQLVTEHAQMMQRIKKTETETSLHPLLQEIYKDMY

On to `O=NN1CCCCC1`, for which, in assay [1], the Potency was > 92 µM (inactive). Also, the Potency result in assay [2], in assay [8], in assay [9] and in assay [10] was “inactive” throughout. The activation in [3] was 0.249% (inactive). Also, the compound was classed as inactive in assay [4], in assay [6] and in assay [7]. Moreover, the max response in assay [5] was -27.9%.

Take `CCN(CC)N=O`: the Potency in assay [1] is > 92 µM (inactive). The Potency result in [2], in assay [13], in assay [14], in assay [16] and in [8] was “inactive” each time. Further, the compound was classed as inactive in [11] and in assay [12]. Further, the activation in assay [15] was -2.25% (inactive).

With `Nc1cc(Cl)cc(Cl)c1`, the Potency in assay [1] is > 92 µM (inactive). Also, the Potency entry in [17], in assay [14], in assay [16] and in assay [10] was “inactive” throughout. The compound was called inactive in assay [12], in assay [18], in [4], in [6] and in [7]. Besides, in assay [15], the activation was -0.351% (inactive). The max response in assay [5] is -13.8%.

On to `Oc1ccc(Cl)c(Cl)c1Cl`, for which the Potency in assay [1] is > 92 µM (inactive); in assay [8] it was 42.2 µM (active); in [9], 42.2 µM (active). Moreover, the Potency result in assay [17] and in assay [16] was “inactive” in each case. The outcome in assay [11], in [12], in [18], in [4] and in assay [7] was inactive. Moreover, the activation in assay [15] is 0.826% (inactive); in [3] it was 6.93% (inactive).

With `[O-][Cl+2]([O-])O`, the Potency in assay [1] was > 92 µM (inactive). The Potency entry in assay [2], in [17], in assay [13], in assay [19], in [20] and in [8] was “inactive” throughout. Besides, in assay [9], the Potency result is “inactive”. In addition, the outcome in assay [12] was inactive. Also, the activation in [15] was -2.85% (inactive).

Regarding `C=CC(=O)OC`, the Potency result in [2], in assay [17], in [13], in assay [16], in [8] and in assay [9] was “inactive” in each case. In addition, in assay [10], the Potency result is “inactive”. Besides, the compound was called inactive in assay [11], in assay [12], in assay [18] and in [7]. For the same compound, the activation in assay [15] is 1.11% (inactive).

Consider `CC(C)OS(C)(=O)=O`, for which, in assay [1], the Potency is > 92 µM (inactive). In addition, the Potency entry in assay [2], in assay [17], in assay [13], in [14], in assay [19] and in [20] was “inactive” each time. For the same compound, the Potency result in assay [10] was “inactive”. The call in assay [11], in assay [12], in assay [18], in assay [6] and in [7] was inactive. Further, the activation in assay [15] was -3.78% (inactive). Besides, the max response in assay [5] was -20%.

Take `CCOC(=O)CBr`: the Potency in assay [1] is > 92 µM (inactive). Further, the Potency entry in assay [2], in assay [17], in assay [13], in assay [14], in assay [8] and in assay [9] was “inactive” throughout. Further, the Potency result in [10] was “inactive”. Further, the compound was called inactive in [11], in [18], in assay [4] and in assay [6]. Also, in assay [15], the activation was 0.321% (inactive). Also, the max response in [5] was -11.7%.

On to `Oc1cc(Cl)cc(Cl)c1`, for which the Potency was > 92 µM (inactive) in [1] and 42.2 µM (active) in [9]. Moreover, the Potency entry in assay [17], in assay [13], in assay [14], in assay [19] and in [16] was “inactive” each time. Moreover, the outcome in [11], in assay [12], in assay [4] and in [7] was inactive. Moreover, in [3], the activation was 6.41% (inactive).
